{"source": "the supplement of paper PMC7156485", "details_in_all_cases": "concentration: 10 µM; 24 h", "key": {"HCC1569 [1]": {"tested_on": "HCC1569", "assay": "cell number relative to DMSO (% of DMSO); higher = more cells (less growth inhibition / toxicity)", "procedure,_shortened": "(§1)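 Treatment: HCC1569 and TDF cells, 800 per well in 384-well plates with RPMI and 10% FBS, were given compounds at 10 µM for 24 h at 37 °C, in triplicate. Readout: after 3.7% formaldehyde fixation, cells were stained with a rabbit anti-H1.0 antibody, an AlexaFluor 647 secondary and DAPI. Reported values are H1.0 nuclear intensity or cell number as percent of the plate control, taken as the median of replicates, with positional smoothing for HCC1569.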"}, "TDF [2]": {"tested_on": "TDF", "assay": "cell number relative to DMSO (% of DMSO); higher = more cells (less growth inhibition / toxicity)", "procedure,_shortened": "as §1"}, "TDF [3]": {"tested_on": "TDF", "assay": "H1.0 immunofluorescence intensity relative to DMSO (% of DMSO); higher = stronger H1.0 induction, active = 120 or more", "procedure,_shortened": "as §1"}, "HCC1569 [4]": {"tested_on": "HCC1569", "assay": "H1.0 immunofluorescence intensity relative to DMSO (% of DMSO); higher = stronger H1.0 induction, active = 140 or more", "procedure,_shortened": "as §1"}}, "note": "± gives the standard deviation of the averaged measurements.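 Throughout, for H1.0 immunofluorescence intensity relative to DMSO: TDF is a line of transformed human dermal fibroblasts of mesenchymal origin.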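 Throughout, for cell number relative to DMSO: TDF denotes transformed human dermal fibroblasts of mesenchymal origin.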", "data": [{"smiles": "COc1cc(C2c3cc4c(cc3C(O)C3COC(=O)C23)OCO4)cc(OC)c1OC", "note": "(stereo not drawn) [Picropodophyllin]", "values": [{"measurement": "cell number", "setting": "HCC1569 [1]", "result": 58.3}, {"measurement": "cell number", "setting": "TDF [2]", "result": 10.9}, {"measurement": "H1.0 immunofluorescence intensity", "setting": "TDF [3]", "result": "165 (active)"}, {"measurement": "H1.0 immunofluorescence intensity", "setting": "HCC1569 [4]", "result": "128 (inactive)"}]}, {"smiles": "CN1C2CC(=O)CC1C(O)C2", "note": "(stereo not drawn) [6-Hydroxytropinone]", "values": [{"measurement": "cell number", "setting": "HCC1569 [1]", "result": 103}, {"measurement": "cell number", "setting": "TDF [2]", "result": 111}, {"measurement": "H1.0 immunofluorescence intensity", "setting": "TDF [3]", "result": "88.5 (inactive)"}, {"measurement": "H1.0 immunofluorescence intensity", "setting": "HCC1569 [4]", "result": "89.2 (inactive)"}]}, {"smiles": "Cc1sc2ccccc2c1CC1=NCCN1.O=C(O)C(=O)O", "note": "[Benazoline oxalate]", "values": [{"measurement": "cell number", "setting": "HCC1569 [1]", "result": 104}, {"measurement": "cell number", "setting": "TDF [2]", "result": 106}, {"measurement": "H1.0 immunofluorescence intensity", "setting": "TDF [3]", "result": "92 (inactive)"}, {"measurement": "H1.0 immunofluorescence intensity", "setting": "HCC1569 [4]", "result": "81.1 (inactive)"}]}, {"smiles": "Cl.c1ccc2c(c1)OCC(C1=NCCN1)O2", "note": "(stereo not drawn) [Idazoxan hydrochloride]", "values": [{"measurement": "cell number", "setting": "HCC1569 [1]", "result": 102}, {"measurement": "cell number", "setting": "TDF [2]", "result": 98.8}, {"measurement": "H1.0 immunofluorescence intensity", "setting": "TDF [3]", "result": "99.6 (inactive)"}, {"measurement": "H1.0 immunofluorescence intensity", "setting": "HCC1569 [4]", "result": "99 (inactive)"}]}, {"smiles": "NCCCP(=O)(O)O", "note": "[3-Aminopropylphosphonic acid]", "values": [{"measurement": "cell number", "setting": "HCC1569 [1]", "result": 97.9}, {"measurement": "cell number", "setting": "TDF [2]", "result": 90.3}, {"measurement": "H1.0 immunofluorescence intensity", "setting": "TDF [3]", "result": "95.4 (inactive)"}, {"measurement": "H1.0 immunofluorescence intensity", "setting": "HCC1569 [4]", "result": "101 (inactive)"}]}, {"smiles": "CN1C2CCC1CC(OC(=O)C(CO)c1ccccc1)C2", "note": "(stereo not drawn) [Atropine]", "values": [{"measurement": "cell number", "setting": "HCC1569 [1]", "result": 104}, {"measurement": "cell number", "setting": "TDF [2]", "result": 110}, {"measurement": "H1.0 immunofluorescence intensity", "setting": "TDF [3]", "result": "93.7 (inactive)"}, {"measurement": "H1.0 immunofluorescence intensity", "setting": "HCC1569 [4]", "result": "107 (inactive)"}]}, {"smiles": "Cl.O=C(O)Cc1cnc[nH]1", "note": "[Imidazole-4-acetic acid hydrochloride]", "values": [{"measurement": "cell number", "setting": "HCC1569 [1]", "result": 105}, {"measurement": "cell number", "setting": "TDF [2]", "result": 107}, {"measurement": "H1.0 immunofluorescence intensity", "setting": "TDF [3]", "result": "93 (inactive)"}, {"measurement": "H1.0 immunofluorescence intensity", "setting": "HCC1569 [4]", "result": "93.3 (inactive)"}]}, {"smiles": "CNc1ccc2oc(CC3OC4(CCC3C)OC(C(C)C(=O)c3ccc[nH]3)C(C)CC4C)nc2c1C(=O)O", "note": "(stereo not drawn)", "values": [{"measurement": "cell number", "setting": "HCC1569 [1]", "result": 70.4}, {"measurement": "cell number", "setting": "TDF [2]", "result": 49.7}, {"measurement": "H1.0 immunofluorescence intensity", "setting": "TDF [3]", "result": "151 (active)"}, {"measurement": "H1.0 immunofluorescence intensity", "setting": "HCC1569 [4]", "result": "124 (inactive)"}]}, {"smiles": "O=[N+]([O-])c1ccc(O[C@@H]2O[C@H](CO)[C@@H](O)[C@H](O)[C@H]2F)c([N+](=O)[O-])c1", "note": "[2,4-Dinitrophenyl 2-fluoro-2-deoxy-beta-D-glucopyranoside]", "values": [{"measurement": "cell number", "setting": "HCC1569 [1]", "result": 105}, {"measurement": "cell number", "setting": "TDF [2]", "result": 111}, {"measurement": "H1.0 immunofluorescence intensity", "setting": "TDF [3]", "result": "86.5 (inactive)"}, {"measurement": "H1.0 immunofluorescence intensity", "setting": "HCC1569 [4]", "result": "93.2 (inactive)"}]}, {"smiles": "CN1CCC(c2c[nH]c3ccc(O)cc23)CC1.O=C(O)C=CC(=O)O", "values": [{"measurement": "cell number", "setting": "HCC1569 [1]", "result": 101}, {"measurement": "cell number", "setting": "TDF [2]", "result": 101}, {"measurement": "H1.0 immunofluorescence intensity", "setting": "TDF [3]", "result": "93.8 (inactive)"}, {"measurement": "H1.0 immunofluorescence intensity", "setting": "HCC1569 [4]", "result": "82.3 (inactive)"}]}, {"smiles": "NC(=NN=Cc1ccc(-c2cccc([N+](=O)[O-])c2)o1)N[N+](=O)[O-]", "note": "[ERK Inhibitor III]", "values": [{"measurement": "cell number", "setting": "HCC1569 [1]", "result": 102}, {"measurement": "cell number", "setting": "TDF [2]", "result": 101}, {"measurement": "H1.0 immunofluorescence intensity", "setting": "TDF [3]", "result": "95.3 (inactive)"}, {"measurement": "H1.0 immunofluorescence intensity", "setting": "HCC1569 [4]", "result": "102 (inactive)"}]}, {"smiles": "Cl.Oc1ccc2c3c1OC1c4[nH]c5ccccc5c4CC4(O)C(C2)N(CC2CC2)CCC314", "note": "(stereo not drawn) [Naltrindole.HCl]", "values": [{"measurement": "cell number", "setting": "HCC1569 [1]", "result": 103}, {"measurement": "cell number", "setting": "TDF [2]", "result": 99.3}, {"measurement": "H1.0 immunofluorescence intensity", "setting": "TDF [3]", "result": "93.2 (inactive)"}, {"measurement": "H1.0 immunofluorescence intensity", "setting": "HCC1569 [4]", "result": "107 (inactive)"}]}, {"smiles": "Clc1ccc(C2CC3CCC2N3)cn1", "note": "(racemic)", "values": [{"measurement": "cell number", "setting": "HCC1569 [1]", "result": 102}, {"measurement": "cell number", "setting": "TDF [2]", "result": 96.3}, {"measurement": "H1.0 immunofluorescence intensity", "setting": "TDF [3]", "result": "90.6 (inactive)"}, {"measurement": "H1.0 immunofluorescence intensity", "setting": "HCC1569 [4]", "result": "81.4 (inactive)"}]}, {"smiles": "COc1cc(C2c3cc4c(cc3C(O)C3COC(=O)C23)OCO4)cc(OC)c1OC", "note": "(stereo not drawn) [Podophyllotoxin]", "values": [{"measurement": "cell number", "setting": "HCC1569 [1]", "result": "61.2 ± 1.9"}, {"measurement": "cell number", "setting": "TDF [2]", "result": "10.1 ± 0.34"}, {"measurement": "H1.0 immunofluorescence intensity", "setting": "TDF [3]", "result": "152 (active)"}, {"measurement": "H1.0 immunofluorescence intensity", "setting": "HCC1569 [4]", "result": "128 (inactive)"}]}, {"smiles": "CCC(C(=O)O)C1CCC(C)C(C(C)C(O)C(C)C(=O)C(CC)C2OC3(C=CC(O)C4(CCC(C)(C5CCC(O)(CC)C(C)O5)O4)O3)C(C)CC2C)O1", "note": "(stereo not drawn) [Salinomycin]", "values": [{"measurement": "cell number", "setting": "HCC1569 [1]", "result": 87.1}, {"measurement": "cell number", "setting": "TDF [2]", "result": 87.7}, {"measurement": "H1.0 immunofluorescence intensity", "setting": "TDF [3]", "result": "111 (inactive)"}, {"measurement": "H1.0 immunofluorescence intensity", "setting": "HCC1569 [4]", "result": "110 (inactive)"}]}, {"smiles": "CC(N)Cc1cnc[nH]1.Cl.Cl", "note": "(stereo not drawn) [Histamine, R(-)-alpha-methyl-, dihydrochloride]", "values": [{"measurement": "cell number", "setting": "HCC1569 [1]", "result": 97.4}, {"measurement": "cell number", "setting": "TDF [2]", "result": 102}, {"measurement": "H1.0 immunofluorescence intensity", "setting": "TDF [3]", "result": "95.5 (inactive)"}, {"measurement": "H1.0 immunofluorescence intensity", "setting": "HCC1569 [4]", "result": "93.1 (inactive)"}]}, {"smiles": "C[N+]1([O-])C2CCC1CC(OC(=O)C(CO)c1ccccc1)C2.Cl", "note": "(stereo not drawn)", "values": [{"measurement": "cell number", "setting": "HCC1569 [1]", "result": 97.9}, {"measurement": "cell number", "setting": "TDF [2]", "result": 107}, {"measurement": "H1.0 immunofluorescence intensity", "setting": "TDF [3]", "result": "92.4 (inactive)"}, {"measurement": "H1.0 immunofluorescence intensity", "setting": "HCC1569 [4]", "result": "85 (inactive)"}]}, {"smiles": "CN(c1nc2ccccc2s1)C1CCN(CC(O)COc2ccc(F)c(F)c2)CC1.Cl.Cl", "note": "(stereo not drawn)", "values": [{"measurement": "cell number", "setting": "HCC1569 [1]", "result": 84.8}, {"measurement": "cell number", "setting": "TDF [2]", "result": 88.9}, {"measurement": "H1.0 immunofluorescence intensity", "setting": "TDF [3]", "result": "99 (inactive)"}, {"measurement": "H1.0 immunofluorescence intensity", "setting": "HCC1569 [4]", "result": "141 (active)"}]}, {"smiles": "CC12CCC(O)CC1CCC1C2CCC2(C)C(c3ccc(=O)oc3)CCC12O", "note": "(stereo not drawn) [Bufalin]", "values": [{"measurement": "cell number", "setting": "HCC1569 [1]", "result": 52.7}, {"measurement": "cell number", "setting": "TDF [2]", "result": 45}, {"measurement": "H1.0 immunofluorescence intensity", "setting": "TDF [3]", "result": "114 (inactive)"}, {"measurement": "H1.0 immunofluorescence intensity", "setting": "HCC1569 [4]", "result": "107 (inactive)"}]}, {"smiles": "CC1OC(C[N+](C)(C)C)CC1O.[Cl-]", "note": "(single isomer, unassigned; (+)) [(+)-Muscarine chloride]", "values": [{"measurement": "cell number", "setting": "HCC1569 [1]", "result": 106}, {"measurement": "cell number", "setting": "TDF [2]", "result": 116}, {"measurement": "H1.0 immunofluorescence intensity", "setting": "TDF [3]", "result": "93 (inactive)"}, {"measurement": "H1.0 immunofluorescence intensity", "setting": "HCC1569 [4]", "result": "83.8 (inactive)"}]}, {"smiles": "CCCCCCCCCCCCCC(=O)OC1C(C)C2(O)C(C=C(CO)CC3(O)C(=O)C(C)=CC32)C2C(C)(C)C12OC(C)=O", "note": "(stereo not drawn) [4alpha-Phorbol-12-myristate-13-acetate]", "values": [{"measurement": "cell number", "setting": "HCC1569 [1]", "result": 98.4}, {"measurement": "cell number", "setting": "TDF [2]", "result": 111}, {"measurement": "H1.0 immunofluorescence intensity", "setting": "TDF [3]", "result": "95.6 (inactive)"}, {"measurement": "H1.0 immunofluorescence intensity", "setting": "HCC1569 [4]", "result": "108 (inactive)"}]}, {"smiles": "O=C1NC(=O)c2c1c1c3ccccc3[nH]c1c1[nH]c3ccccc3c21", "values": [{"measurement": "cell number", "setting": "HCC1569 [1]", "result": 98.8}, {"measurement": "cell number", "setting": "TDF [2]", "result": 126}, {"measurement": "H1.0 immunofluorescence intensity", "setting": "TDF [3]", "result": "79.9 (inactive)"}, {"measurement": "H1.0 immunofluorescence intensity", "setting": "HCC1569 [4]", "result": "127 (inactive)"}]}]}
